C1s inh – blocks human complement C1s protease activity; P09871; purified C1s, fluorogenic AMC substrate, pooled mixtures; mean inhibition % of two 10-compound mixtures (stronger effect = higher value), % at 5 µM (by protocol); 62,000 compounds, 0.16% hits;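 active = inhibition above 20% in each of the two 10-compound mixture wells holding the compound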;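 note: 0% = enzyme wells lacking compound mixture and 100% = no-enzyme blank wells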
PLAP act – human PLAP activation; purified PLAP enzyme, luminescent substrate read-out; stronger effect = higher value; AID 696; P05187; activation fold at 20 µM; 96,000 compounds, 1.2% hits; in the data active = activation fold above about 2
FXIa mix inh – blocks human factor XIa in pooled compound mixtures; P03951; purified FXIa, fluorogenic substrate; inhibition, % at 5 µM; 62,000 compounds, 0.19% hits;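 note: each value is inhibition by a whole ten-compound pool holding the compound; 0% = enzyme with no mixture and 100% = wells lacking enzyme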
FXIIa inh mix – blocks human factor XIIa in pooled compound mixtures; P00748; purified FXIIa, fluorogenic substrate; inhibition, % at 5 µM; 62,000 compounds, 0.2% hits; AID 684;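 note: 0% = enzyme without compound and 100% = no enzyme blank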
HePTP inhibitor – blocks human HePTP tyrosine phosphatase. 110,000 compounds, 0.64% hits. recombinant HePTP phosphatase activity, OD absorbance. P35236. inhibition, % at 20 µM; in the data active = inhibition above about 50%;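 note: plate controls were vehicle for no effect and reference inhibitor for full effect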
Target sequence (P35236 whole entry, looked up): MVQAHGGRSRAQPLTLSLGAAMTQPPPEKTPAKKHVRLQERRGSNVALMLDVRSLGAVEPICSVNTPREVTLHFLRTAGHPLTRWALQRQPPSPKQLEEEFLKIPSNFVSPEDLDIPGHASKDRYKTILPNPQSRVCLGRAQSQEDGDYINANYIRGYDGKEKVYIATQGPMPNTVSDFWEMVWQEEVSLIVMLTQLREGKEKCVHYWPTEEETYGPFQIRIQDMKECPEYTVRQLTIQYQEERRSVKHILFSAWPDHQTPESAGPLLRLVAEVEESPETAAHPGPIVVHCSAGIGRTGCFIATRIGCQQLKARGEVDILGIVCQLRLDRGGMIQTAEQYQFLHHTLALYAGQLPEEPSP
Cathepsin G inh – blocks human cathepsin G enzyme activity; P08311; purified enzyme, AMC-tetrapeptide fluorescence, pooled mixtures; inhibition, % at 5 µM (by protocol); 62,000 compounds, 0.2% hits;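 active = inhibition above 20% in each of the two mixture wells holding the compound; inactive = inhibition of 20% or less in either well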;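 note: 0% = enzyme control without mixture and 100% = blank lacking enzyme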
Target sequence (P08311 21-244 limits assumed): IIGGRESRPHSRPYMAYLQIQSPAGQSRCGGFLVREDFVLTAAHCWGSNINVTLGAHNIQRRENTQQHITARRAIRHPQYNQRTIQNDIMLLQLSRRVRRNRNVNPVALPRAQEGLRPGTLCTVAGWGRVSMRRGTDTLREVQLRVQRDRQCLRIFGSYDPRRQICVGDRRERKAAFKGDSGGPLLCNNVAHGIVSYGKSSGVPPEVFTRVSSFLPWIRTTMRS
Active calls of the source: *; . = no result shown. Only some compounds are listed: those with a hit (about 1.4% of all), similar ones and a draw of the others. Cut-off read from the data, not from the text of the source, unless noted: active = inhibition above about 20% (passing the limit was not always enough); inactive = the rest.

SMILES	C1s inh	PLAP act	FXIa mix inh	FXIIa inh mix	HePTP inhibitor	Cathepsin G inh
Cc1ccc(C)n1-c1ccc(OCC(=O)O)cc1	.	.	.	.	104.0*	.
CC(=O)Nc1ccc(NC(C)=O)s1	56.4*	1.2	6.5	8.5	7.3	10.5
CCCOc1ccc(C2NC(=O)NC(C)=C2C(=O)OCC2CCCO2)cc1 (centres undefined)	.	.	.	.	-1.1	.
CCC(=O)Nc1cc(-c2nn(C)c(=O)c3ccccc23)ccc1N1CCOCC1	.	2*	.	.	.	.
CCOC(=O)C1=C(C)NC(=O)NC1c1ccc(F)c(Br)c1 (centres undefined)	.	.	.	.	-3.3	.
COc1cc(/C=N/NC(N)=O)ccc1Oc1nc(Nc2ccc(C)cc2Br)nc(N2CCOCC2)n1	.	.	.	.	9.0	.
CCOc1cccc(NCc2cc3c(C(C)(C)C)nn(-c4ccccc4)c3[nH]c2=O)c1	.	12	.	.	.	.
Cc1[nH]n(-c2ccccc2)c(=O)c1/C=N/c1ccccn1	17.2	2.1*	9.0	-21.1	-1.3	12.5
COc1ccc(OCC(=O)NNC(=O)c2ccccn2)cc1	.	2.5*	.	.	.	.
Cc1nc2c(C(=O)N3CCN(C)CC3)cnn2c(C)c1Cc1ccc(Cl)cc1	.	2.1*	.	.	.	.
Cc1ccc(S(=O)(=O)N2CCC(C(=O)NCCN3CCCCCC3)CC2)cc1	8.0	2.1*	3.5	8.5	0.0	16.0
COc1cccc(-c2nc(-c3ccccc3)no2)c1	-8.1	0.9	9.8	4.0	8.0	6.3
O=C(/C=C/c1ccco1)Nc1ccc(Cl)cc1Cl	.	.	.	.	8.4	.
COc1cccc(C(=O)N2CCN(Cc3ccc(F)cc3)CC2)c1OC	.	.	.	.	6.3	.
Cc1ccccc1-c1nc(CN2CCC(C(=O)NCc3ccco3)CC2)c(C)o1	-1.3	1.3	6.3	0.8	-6.6	18.3
Cc1ccc(N=C2NC(=O)/C(=C/c3cccc(O)c3)S2)cc1Cl	.	.	.	.	59.6*	.
CSc1nnc(-c2ccccc2N=Cc2c(C)[nH]n(-c3ccc4ccccc4c3)c2=O)c(=O)[nH]1	.	1.1	.	.	.	.
Cc1[nH]n(-c2ccccc2)c(=O)c1C=Nc1cnc2ccccc2c1	.	2.1*	.	.	.	.
C=C(C)c1cccc(C(C)(C)NC(=O)N2CC(C)OC(C)C2)c1 (centres undefined)	-1.6	1.4	2.4	21.9*	-3.6	-2.2
O=C(O)c1ccc2c(c1)C1C=CCC1C(c1cccc([N+](=O)[O-])c1)N2 (centres undefined)	.	.	.	.	102.2*	.
COc1ccc(C(=O)Nc2ccc(Cl)c(-c3nc4ccccc4s3)c2)cc1[N+](=O)[O-]	.	.	.	.	65.0*	.
CCOc1ccc(N2C(=O)CC(N3CCN(c4ccccc4F)CC3)C2=O)cc1 (centres undefined)	24.0*	1.2	1.7	1.0	13.9	13.2
Cc1ccc(C)n1-c1ccc(SCC(=O)O)cc1	.	.	.	.	102.7*	.
CC1C(C(=O)N(C=O)c2ccc(Br)cc2)C2C=CC1C21CC1 (centres undefined)	.	.	.	.	3.0	.
Cc1cccc(CC2SC(=Nc3ccc(Cl)cc3)NC2=O)c1 (centres undefined)	.	.	.	.	-7.8	.
SMILES	C1s inh	PLAP act	FXIa mix inh	FXIIa inh mix	HePTP inhibitor	Cathepsin G inh
O=C(/C=C\Nc1ccccc1[N+](=O)[O-])c1ccc2c(c1)OCO2	.	.	.	.	-4.1	.
COc1ccccc1-c1cc(C(F)(F)F)nc(N2CCOCC2)n1	4.0	1	22.2*	1.5	8.1	9.6
CCOC(=O)C1CCN(S(=O)(=O)c2ccc(F)cc2)CC1	.	.	.	.	4.4	.
CCOC(=O)c1ccc(N2C(=O)CC(N(Cc3ccc4c(c3)OCO4)C(=O)Nc3ccccc3)C2=O)cc1 (centres undefined)	.	2*	.	.	.	.
Cc1cccc(N2C(=O)/C(=C/c3ccc(I)cc3)SC2=S)c1	.	.	.	.	6.2	.
O=C(O)CN1C(=O)/C(=C\c2ccc(-c3cccc4c3C(=O)c3ccccc3C4=O)o2)SC1=S	.	.	.	.	100.7*	.
CCC1CCCCN1CCCNC(=O)c1cn(CC(C)C)c(=O)c2cc(OC)c(OC)cc12 (centres undefined)	3.8	2*	10.3	4.0	5.7	2.8
COc1ccc2nc(NC(=O)C(NS(=O)(=O)c3cccc4nsnc34)C(C)C)sc2c1 (centres undefined)	.	2.1*	.	.	.	.
C=CCSc1nnc(-c2ccccc2N=Cc2c(C)[nH]n(-c3ccccc3)c2=O)c(=O)[nH]1	.	2.2*	.	.	.	.
CCC(=O)NC(Nc1ccc(C)cn1)(C(F)(F)F)C(F)(F)F	.	.	.	.	3.8	.
COc1ccc(-c2nc(N3CCOCC3)nc3n[nH]c(N)c23)cc1	-53.9	1.1	-11.0	19.6	0.3	-3.1
CCc1nnc(NC(=O)c2ccc(S(=O)(=O)N3CCCc4ccccc43)cc2)o1	.	2.1*	.	.	.	.
Cc1ccc(NC(=O)N/C=C/c2ccco2)c(C)c1	.	2.4*	.	.	.	.
CCOc1ccc(N(CC(=O)NCc2ccc(Cl)cc2)S(=O)(=O)c2ccc(Br)cc2)cc1	.	.	.	.	102.8*	.
O=C(COc1ccccc1Cl)NNC(=O)c1ccccn1	.	.	.	.	-7.3	.
COc1ccc(-c2cc(-c3ccccc3O)[nH]n2)cc1OC	-7.1	2.8*	-4.6	-0.8	5.1	4.8
Cc1ccc(NS(=O)(=O)c2cc(C(=O)N3CCN(C)CC3)ccc2C)cc1	13.4	1.1	5.5	3.3	3.3	5.8
O=C(NC(NC(=S)Nc1c(Cl)cccc1Cl)C(Cl)(Cl)Cl)c1ccccc1 (centres undefined)	.	.	.	.	7.1	.
O=C(/C=C/c1ccco1)NCCCNC(=O)/C=C/c1ccco1	.	.	.	.	45.7	.
COc1ccccc1-c1cc(C(F)(F)F)nc(N2CCN(c3ccccc3)CC2)n1	10.9	1.1	9.6	6.4	3.7	2.5
O=C1/C(=C/c2ccccc2)S/C(=N/N=C/c2ccccc2)N1c1ccc(O)cc1	.	.	.	.	-0.7	.
O=c1[nH]c(=O)n(-c2ccccc2Cl)c(O)c1C=NCCCn1ccnc1	.	.	.	.	-12.1	.
Cc1ccc(S(=O)(=O)N2CCC(C(=O)N3CCC[C@H]3C(=O)NC3CCS(=O)(=O)C3)CC2)cc1 (some centres undefined)	10.9	2*	5.7	-1.3	0.5	6.2
COc1ccc(-c2cc(-c3ccc(OC)c(OC)c3)n[nH]2)c(O)c1	.	2.2*	.	.	-4.4	.
CCCCOc1ccc(NC(=O)CSc2nnc(C)s2)cc1	.	.	.	.	6.5	.
SMILES	C1s inh	PLAP act	FXIa mix inh	FXIIa inh mix	HePTP inhibitor	Cathepsin G inh
COc1cccc(C(=O)Nc2ccc3c(c2)OCO3)c1	.	.	.	.	-29.6	.
Cc1cccc(C(=O)N2CCN(c3ccc(C(F)(F)F)cn3)CC2)c1C	.	2.1*	.	.	.	.
COc1cc(C(c2c(C)[nH][nH]c2=O)c2c(C)[nH][nH]c2=O)ccc1OS(=O)(=O)c1ccccc1	.	2.5*	.	.	.	.
CCOc1ccc(Br)cc1/C=C(\C#N)c1nc2ccc(C)cc2[nH]1	.	.	.	.	-1.8	.
COc1ccc(C(=O)Nc2cc(C(F)(F)F)cc(C(F)(F)F)c2)cc1Cl	.	.	.	.	2.7	.
N#CC1=C(N)NC(SCC(=O)c2ccc(Cl)cc2)=C(C#N)C12CCCC2	.	1.1	.	.	104.3*	.
CC(=O)c1ccc(Cc2cnc(N)s2)cc1	17.6	0.8	2.1	21.2*	-0.3	11.1
Fc1ccc(-c2cc(C(F)(F)F)nc(N3CCCCC3)n2)cc1	0.5	1.3	0.9	21.5*	-2.5	-1.6

High-throughput results from PubChem BioAssay.
